Results as given in PubChem BioAssay AID1159580 (chemical genetic matrix, 2015).
The whole screen tested about 5,500 compounds, of which about 2,000 (36%) were called active. Inconclusive results (about 18%) are left out. No stated cut-off is given here; in the data, active means normalized growth mostly below about 0.91 (no sharp cut-off); inconclusive means no clear call, values can overlap the other calls; inactive means mostly above about 0.92. This is one part of the list.

Test: chemical genetic growth profiling, strain panel (AID 1159580);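 further: tested at 20 µM; growth read once vehicle control cultures reached saturation at 30 °C; 1 = growth at the plate median or of vehicle wells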
Settings: S. cerevisiae deletion strains, growth OD

Measured: normalized growth

NOCC(=O)O
inactive: locus YAL040C, strain CLN3, stronger effect = lower value 0.96 | locus YCL061C, strain MRC1 (second series), stronger effect = lower value 0.985 | locus YDR363W, strain ESC2, stronger effect = lower value 1.01 | locus YER002W, strain NOP16, stronger effect = lower value 0.997 | locus YGR229C, strain SMI1, stronger effect = lower value 0.979 | locus YJR075W, strain HOC1, stronger effect = lower value 1 | locus YNL128W, strain TEP1, stronger effect = lower value 0.977 | locus YNL175C, strain NOP13, stronger effect = lower value 1.01 | locus YNL197C, strain WHI3, stronger effect = lower value 0.993 | locus YNL224C, strain SQS1, stronger effect = lower value 1.04 | locus YNL322C, strain KRE1, stronger effect = lower value 0.998 | locus YOR083W, strain WHI5 (second series), stronger effect = lower value 0.993 | locus YPL055C, strain LGE1, stronger effect = lower value 0.999
